Reference: paper PMC7819943, “Rice protein-binding microarrays: a tool to detect cis-acting elements near promoter regions in rice”
Whole data set: some 39,000 sequences, median “fluorescence intensity (a.u.)” near 4,300, cut for the highest 2% near 39,000. The entries come from a sample that favours the highest values as a whole.

target: T1, OsSMF1 (Oryza sativa, UniProt Q6ZLB0 1-436); assay: protein-binding microarray (RPBM); PBS, 2% BSA, 51.3 ng/ul salmon testes DNA, 50 uM zinc acetate, 200 nM TF, 25 C, 1 h; high values mean tight binding; conditions: protein: recombinant; tags: N-terminal polyhistidine and DsRed monomer fusion (pET32a); chain copies: 2; label: CyDye5-dUTP incorporated in the synthesized complementary strand; 3' TTTTT single-stranded linker to array surface; dsDNA, one strand shown
T1 sequence: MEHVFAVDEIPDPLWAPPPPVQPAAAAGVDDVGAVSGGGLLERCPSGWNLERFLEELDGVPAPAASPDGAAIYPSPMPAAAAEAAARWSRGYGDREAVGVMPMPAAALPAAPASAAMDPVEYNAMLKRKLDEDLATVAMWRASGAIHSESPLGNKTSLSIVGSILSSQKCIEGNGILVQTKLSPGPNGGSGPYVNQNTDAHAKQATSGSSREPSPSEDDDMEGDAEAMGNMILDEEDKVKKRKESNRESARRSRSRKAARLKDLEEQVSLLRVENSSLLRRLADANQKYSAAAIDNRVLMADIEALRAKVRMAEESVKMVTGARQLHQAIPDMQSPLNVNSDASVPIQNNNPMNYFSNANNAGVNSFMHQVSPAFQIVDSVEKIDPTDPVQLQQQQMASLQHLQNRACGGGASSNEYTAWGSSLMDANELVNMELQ
Outline: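 Using Ni–NTA, transcription factors fused N-terminally to polyhistidine and DsRed were purified after expression in E. coli BL21-CodonPlus. These were incubated at 200 nM with a blocked, double-stranded custom Agilent array for 1 h at 25 °C in a buffer containing 50 µM zinc acetate, and the array was washed. The binding signal is per-feature fluorescence intensity (arbitrary units) on an Axon 4000B scanner.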

Sequence | binding signal
CGGGAGAGAGATCAGATGCGGCATGGCGTGGCCGTGGCGTCGGAGTCACCTAGTGCAG | 3380 fluorescence intensity (a.u.)
GAAATCTAATTTTATCCACGAGACTATAGTGAGCCTACTCCGGAGTCACCTAGTGCAG | 39700 fluorescence intensity (a.u.)
CATAGATCTTTTGACTAGGTTTTCGTTCCACGTGGCATCACGGAGTCACCTAGTGCAG | 12900 fluorescence intensity (a.u.)
GGAAAGGCGCCACGTAATAAATAGAAACAGACTCAGCACTCGGAGTCACCTAGTGCAG | 6760 fluorescence intensity (a.u.)
ACTTTCACAAAACTATACACATATCACTTTTCAATAAATACGGAGTCACCTAGTGCAG | 19900 fluorescence intensity (a.u.)
ATAAATACCGCGATAACCTCCTTAAATTCAAATAAATTTACGGAGTCACCTAGTGCAG | 54800 fluorescence intensity (a.u.)
AGTGGCAGGGGTGTGGGGATTGCCGGCTTGCCGCGGAGGACGGAGTCACCTAGTGCAG | 3530 fluorescence intensity (a.u.)
CGTGCGACCCAGATCTCGCCACGTATGCGCGCGGATCGGCCGGAGTCACCTAGTGCAG | 10800 fluorescence intensity (a.u.)
TCGTGGGAATGGCTGAGGATTAGGGCGCCACGTCATCGTTCGGAGTCACCTAGTGCAG | 45600 fluorescence intensity (a.u.)
AAGCGCACGCACACATATGCCACGCATTGACGCATGGCACCGGAGTCACCTAGTGCAG | 5630 fluorescence intensity (a.u.)
GAGGTGGGGTGGCTTAGTGACCTCGTGTCGTAGATTGGATCGGAGTCACCTAGTGCAG | 4900 fluorescence intensity (a.u.)
ATGCACTTCCTGTCACGGTCCGGCCCATCCTAGCTGCCGGCGGAGTCACCTAGTGCAG | 3290 fluorescence intensity (a.u.)
GCCACACCTCCCATTCCTTAGCCAAACACTCGCACTACTCCGGAGTCACCTAGTGCAG | 3200 fluorescence intensity (a.u.)
GACTTAACTTTAGTCCCTGTATTTAGACACTAATTTAGAGCGGAGTCACCTAGTGCAG | 65500 fluorescence intensity (a.u.)
CCATCACCTCGTCGTCCCCGTCACCGCGCCTCTCCCGCTGCGGAGTCACCTAGTGCAG | 3780 fluorescence intensity (a.u.)
CACAACTACGTAGACGGGCGTTTGCGGCCGAAAATTTGACCGGAGTCACCTAGTGCAG | 3730 fluorescence intensity (a.u.)
GCCAGGTGGGCTGGCGCTGAGTGTCCCACGGTCAGCGCCACGGAGTCACCTAGTGCAG | 4010 fluorescence intensity (a.u.)
ACATCATGCCACATGCTTCCAAGAAGGATCCCATAGATGTCGGAGTCACCTAGTGCAG | 4220 fluorescence intensity (a.u.)
AAAAGCCCACCACCACCCAACCCGCCCAACGCCACGTCACCGGAGTCACCTAGTGCAG | 24800 fluorescence intensity (a.u.)
TTCAAATGCCACCTAAACGCCACGTCAACCCCATAGACTACGGAGTCACCTAGTGCAG | 15600 fluorescence intensity (a.u.)
TTGAATGGTGATGTAACTTGCATGGTTCTACACTTGATGACGGAGTCACCTAGTGCAG | 3610 fluorescence intensity (a.u.)
TCGCCCGCGCCCACTGACACGTGGGGCCCGGCACGTGGGCCGGAGTCACCTAGTGCAG | 11500 fluorescence intensity (a.u.)

Sequence | binding signal
TGCGCCGCCGCCGCCGCCGCCGCTGCGGCGTGCATCCGCCCGGAGTCACCTAGTGCAG | 37400 fluorescence intensity (a.u.)
ACTCGTGGAGCCGGTGATGACGTGCCCAAGCTAGAGACAGCGGAGTCACCTAGTGCAG | 7230 fluorescence intensity (a.u.)
GAACGGGACCAGCTACTATAGTGAAATTTAGATTTCAAAGCGGAGTCACCTAGTGCAG | 42200 fluorescence intensity (a.u.)
CGGAAAAGAAAGCCATGGAAGAAATGACGCAAGCAGCGGACGGAGTCACCTAGTGCAG | 4230 fluorescence intensity (a.u.)
GCCGAAACGCGAAGTGACAGTGACAAGGGAAGGACGGCCCCGGAGTCACCTAGTGCAG | 3220 fluorescence intensity (a.u.)
CGTCCAAATATTATTTCCTGCGCGTGGTTTACAAAAGAGGCGGAGTCACCTAGTGCAG | 47300 fluorescence intensity (a.u.)
TTTATTTCTACCGCCACGTAGGTGCCATGTCAATGTCACGCGGAGTCACCTAGTGCAG | 14300 fluorescence intensity (a.u.)
CATTTCATATCAGAAGTGTGATCACTGTAACCCGCGGCGCCGGAGTCACCTAGTGCAG | 64500 fluorescence intensity (a.u.)
TCGAGCCCCTCTCCCTCCGCGAGCCGTGTGCAGCGGGCGACGGAGTCACCTAGTGCAG | 3430 fluorescence intensity (a.u.)
CTCTCACCATGCAAGATTTCCTTAGATTTGAGTTGAGTCACGGAGTCACCTAGTGCAG | 3150 fluorescence intensity (a.u.)
TGCCCACGCCGCGCCGCCGCCTCCTCCTCCTCCTCCTCCTCGGAGTCACCTAGTGCAG | 46900 fluorescence intensity (a.u.)
TGTGATGTGGGCATGCGTGTGCGCACGTGTTCTATTGGTGCGGAGTCACCTAGTGCAG | 17600 fluorescence intensity (a.u.)
CGCACCCGCACAGCACCACACCACCTGCCTAGCGCCAAGCCGGAGTCACCTAGTGCAG | 3560 fluorescence intensity (a.u.)
ATAAATTTGGACGCATCCCAAAATTCGGCAAACATATGACCGGAGTCACCTAGTGCAG | 39200 fluorescence intensity (a.u.)
GTCTGGCTGCTGATGGTGATGATGCTGACTTGTGACGAGTCGGAGTCACCTAGTGCAG | 3620 fluorescence intensity (a.u.)
TCGCTGATGAAAATGATGAGCATGGTGAGGGGAAGAAGGGCGGAGTCACCTAGTGCAG | 22400 fluorescence intensity (a.u.)
GGGCTTCGTCCCCATCATCTCCTGCCACCTCAAACACCTGCGGAGTCACCTAGTGCAG | 3520 fluorescence intensity (a.u.)
AGATGTGATACATTAGCATTCTAGCACGGCGGTGGCATTGCGGAGTCACCTAGTGCAG | 3250 fluorescence intensity (a.u.)
GGTGACAATTGTCATTTGCTCAGCAACTAACATTACTAAACGGAGTCACCTAGTGCAG | 18200 fluorescence intensity (a.u.)
TTGTGATGTCCATGTCACATGCAGTCCATTAAGGCCCTTGCGGAGTCACCTAGTGCAG | 5190 fluorescence intensity (a.u.)
CTCGAGAGTTATTTATTATTTATATTTCCAAAGGTTTGACCGGAGTCACCTAGTGCAG | 25900 fluorescence intensity (a.u.)
